Assay results taken from PubChem BioAssay.
The source made the active and inactive calls. Unless noted, the rule behind the calls is not given here.

Assays:
[1] = HepG2 liver cancer cell viability effects, profiling panel, resazurin fluorescence, 24 h, PK04 Diversity Set (AID 1172); details: higher = more signal; note: test concentration not given here
[2] = basal S. cerevisiae growth modulation, no modifier, primary screen, OD600, strain BY4716, 24 h, basal condition (AID 1173); details: OD600, 24 h, higher = more signal, called active from +8 up or from −8 down
[3] = MM1S myeloma cell viability, profiling panel, resazurin fluorescence, basal, 24 h, PK04 Diversity Set (AID 1174); details: higher = more signal, called active from +8 up or from −8 down;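 note: MM1S multiple myeloma cell line; test concentration not given here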
[4] = target: Dihydroorotate dehydrogenase (quinone), mitochondrial (Plasmodium falciparum (isolate 3D7)) (UniProt Q08210); test: PfDHODH enzyme inhibitors, primary screen, biochemical, C-terminal His tag, absorbance 600 nm (AID 1175); details: DCIP absorbance 600 nm, higher = more signal, called active from +8 up or from −8 down;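 note: recombinant parasite enzyme with a five histidine tag at its C terminus; test concentration not given here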
Chain of Dihydroorotate dehydrogenase (quinone), mitochondrial (Plasmodium falciparum (isolate 3D7)) (Q08210 whole entry, looked up): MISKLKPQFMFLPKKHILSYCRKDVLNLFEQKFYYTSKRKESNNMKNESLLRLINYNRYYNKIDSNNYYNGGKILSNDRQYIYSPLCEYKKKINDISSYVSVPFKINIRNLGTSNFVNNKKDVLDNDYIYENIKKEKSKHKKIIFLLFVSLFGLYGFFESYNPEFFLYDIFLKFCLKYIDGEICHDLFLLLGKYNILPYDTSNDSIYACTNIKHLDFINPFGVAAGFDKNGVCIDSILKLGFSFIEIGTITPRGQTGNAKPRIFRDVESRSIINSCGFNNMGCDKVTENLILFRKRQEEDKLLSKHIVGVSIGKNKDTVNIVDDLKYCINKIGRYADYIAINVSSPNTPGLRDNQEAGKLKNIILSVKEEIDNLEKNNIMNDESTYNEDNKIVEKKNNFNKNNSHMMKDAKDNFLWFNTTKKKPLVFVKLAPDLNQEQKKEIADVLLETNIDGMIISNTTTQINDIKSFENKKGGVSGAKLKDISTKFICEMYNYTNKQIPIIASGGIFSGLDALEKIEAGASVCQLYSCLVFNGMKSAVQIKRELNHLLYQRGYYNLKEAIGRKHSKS

[5] = P. aeruginosa biofilm formation inhibitors, primary screen, strain PAO1, LB-PBS medium, absorbance 600 nm (AID 1176); note: test concentration not given here; details: P. aeruginosa PAO1 growth/biofilm, A600, 12 h; higher = more signal
[6] = S. cerevisiae RM11-1a growth modifiers, primary screen, strain RM11-1a, OD600, basal, 24 h (AID 1177); details: OD600, 24 h, higher = more signal, called active from +8 up or from −8 down;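 note: cultures grown under basal conditions with no added stressor; test concentration not given here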
[7] = E. coli acrAB mutant growth effects, primary screen, E. coli filamentation inducers, strain DRC39, OD650, 24 h (AID 1178); details: higher = more signal, called active from +8 up or from −8 down;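 note: growth measured as culture turbidity by optical density at 650 nm; test concentration not given here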
[8] = E. coli acrAB mutant growth effects, primary screen, E. coli filamentation inducers, strain DRC39, OD650, 48 h (AID 1179);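 note: screen aims at cell division blockers that make cells filament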; details: E. coli DRC39 delta-acrAB growth, higher = more signal, called active from +8 up or from −8 down
[9] = RPMI8226 myeloma cell viability, profiling panel, resazurin fluorescence, basal, 24 h, PK04 Diversity Set (AID 1180); details: higher = more signal;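 note: RPMI8826 multiple myeloma cell line at 5000 cells per well; test concentration not given here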
[10] = target: E3 ubiquitin-protein ligase XIAP (Homo sapiens) (UniProt P98170); test: XIAP binders, primary screen, biophysical, small-molecule microarray, fluorescence 635 nm (AID 1181); details: small-molecule microarray binding, higher = more signal;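 note: score merges 667 nm emission and signal to noise over triplicate slides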
Chain of E3 ubiquitin-protein ligase XIAP (Homo sapiens) (P98170 whole entry, looked up): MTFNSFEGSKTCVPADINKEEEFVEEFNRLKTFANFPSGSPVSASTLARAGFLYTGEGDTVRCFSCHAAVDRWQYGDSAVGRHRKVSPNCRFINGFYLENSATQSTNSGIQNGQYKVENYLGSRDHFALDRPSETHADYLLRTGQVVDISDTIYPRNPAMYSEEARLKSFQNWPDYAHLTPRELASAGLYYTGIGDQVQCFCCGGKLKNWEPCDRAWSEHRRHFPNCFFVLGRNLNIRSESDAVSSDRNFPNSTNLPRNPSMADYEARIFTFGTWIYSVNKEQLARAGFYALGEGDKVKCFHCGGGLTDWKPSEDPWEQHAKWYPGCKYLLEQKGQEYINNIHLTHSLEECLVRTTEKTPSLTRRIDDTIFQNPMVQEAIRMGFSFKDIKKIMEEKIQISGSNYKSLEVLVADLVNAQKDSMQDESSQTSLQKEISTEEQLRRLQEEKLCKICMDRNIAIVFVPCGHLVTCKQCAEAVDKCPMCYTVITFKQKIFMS

| Structure (SMILES) | z-score [1] | z-score [2] | z-score [3] | composite z-score [4] | z-score [5] | z-score [6] | z-score [7] | z-score [8] | z-score [9] | composite z-score [10] |
| --- | --- | --- | --- | --- | --- | --- | --- | --- | --- | --- |
| CCCC[C@H]1OB(O)C[C@H]2C1=C(C)C[C@H]1C(=O)C=CC(=O)[C@H]12 | -0.559 | -17.6 (active) | -1 (inactive) | -2.54 (inactive) | 0.318 (inactive) | 0.128 (inactive) | -0.449 (inactive) | -0.316 (inactive) | -0.312 | -0.188 |
| O=C1C2C=CC(C(O)c3ccc([N+](=O)[O-])cc3)N(Nc3ccccc3)C2C(=O)N1c1ccccc1 (stereo not given) | -0.849 | -2.61 (inactive) | -0.952 (inactive) | -1.03 (inactive) | 0.791 (inactive) | -0.453 (inactive) | -0.46 (inactive) | -0.253 (inactive) | -1.81 | -0.0085 |
| C=CC[C@]1(C(=O)NCc2ccccc2)COC(c2ccc(OCCCO)cc2)=N1 | -0.137 | -1.92 (inactive) | -1.4 (inactive) | -0.267 (inactive) | -0.0025 (inactive) | 0.02 (inactive) | 0.729 (inactive) | -0.145 (inactive) | -0.874 | 0.001 |
| C=CCC(OC(C)=O)[C@@H]1[C@@H](N(Cc2cc3ccccc3o2)C(=O)Cc2ccc(OC)cc2)c2cc(OCCCO)ccc2N1C(=O)Cc1ccc2ccccc2c1 (stereo not given in full) | -1.22 | -0.379 (inactive) | 0.499 (inactive) | 0.65 (inactive) | -0.17 (inactive) | 0.101 (inactive) | -0.529 (inactive) | -0.94 (inactive) | -0.216 | 0.308 |
| CC(C)C[C@@H]1NC(=O)[C@@]23C(=O)N[C@@H](Cc4ccccc4)C2[C@H](C)[C@@]2(C)O[C@H]2C3/C=C/C/C=C\CNC(=O)[C@@H](CC(C)C)NC1=O (stereo not given in full) | 0.175 | -1.08 (inactive) | -0.102 (inactive) | -0.0599 (inactive) | 0.0937 (inactive) | -0.664 (inactive) | 0.495 (inactive) | -0.323 (inactive) | 0.292 | -0.0752 |
| [N-]=[N+]=NCc1ccccc1C[C@]1(C(=O)O)COC(c2ccc(OCCCO)cc2)=N1 | 0.24 | 0.59 (inactive) | -0.591 (inactive) | 1.54 (inactive) | 0.37 (inactive) | -0.163 (inactive) | -0.149 (inactive) | -0.0558 (inactive) | -0.279 | -0.445 |
| CC(=O)n1cc(C(O)C2C=CC3C(=O)N(c4ccccc4)C(=O)C3N2Nc2ccccc2F)c2ccccc21 (stereo not given) | 0.68 | -1.34 (inactive) | -0.223 (inactive) | -0.349 (inactive) | 1.54 (inactive) | -0.86 (inactive) | 0.8 (inactive) | 0.86 (inactive) | 0.0072 | 0.439 |
| C=CC[C@@]12N=C(c3ccc(OCCCO)cc3)O[C@@H]1c1ccccc1N(Cc1ccccc1)C2=O | 0.157 | -0.848 (inactive) | -2.58 (inactive) | -0.162 (inactive) | 0.469 (inactive) | 0.632 (inactive) | 1.48 (inactive) | 0.666 (inactive) | -2.37 | 0.322 |
| CC(C)CNC(=O)[C@@H]1c2ccccc2C(=O)N(C(C)C)[C@H]1c1ccc(CO)cc1 | 0.0161 | 0.294 (inactive) | 0.334 (inactive) | -1.57 (inactive) | 0.348 (inactive) | -1.19 (inactive) | 0.855 (inactive) | 1.76 (inactive) | 0.609 | -0.0434 |
| COc1ccc(C#Cc2ccc3c(c2)[C@]2(C(=O)N3)[C@H](c3ccc(OCCO)cc3)N3[C@H](c4ccccc4)[C@H](c4ccccc4)OC(=O)[C@H]3[C@@H]2C(=O)O)cc1 | 1.24 | 1.85 (inactive) | -0.103 (inactive) | -12.9 (active) | 2.25 (inactive) | 1.73 (inactive) | 1.22 (inactive) | 0.0805 (inactive) | 0.149 | 0.158 |
